In PubChem BioAssay (NCI) one finds growth inhibition data, which are given here for nine compounds.

Each structure is given as a SMILES string. Compounds without any hit were thinned out: in the full panel of roughly 79,000, 15% have a hit. Values without a mark were called inactive. Calls of active or inactive are those of the source. No stated cut-off is given here; in the data, active means growth inhibition above about 70%; inactive means the rest.

Assay [1] can be described thus: NCI Yeast Anticancer Drug Screen. Data for the rad50 strain (AID 155).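 Further: 0% = growth of vehicle-only cultures of the same strain.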 The settings on record: S. cerevisiae rad50 strain growth inhibition, hits give high values. Put shortly: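 Readout: growth inhibition relative to vehicle-treated cultures. Compound exposure was carried out in a genetically defined yeast strain deficient in DNA damage repair.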
Assay [2] can be described thus: NCI Yeast Anticancer Drug Screen. Data for the mec2-1 strain (AID 157). As to conditions: S. cerevisiae mec2-1 strain, hits give high values. Put shortly: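 Vehicle-treated cultures served as reference for growth inhibition of compound-exposed mec2-1 yeast.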
The nature of assay [3]: NCI Yeast Anticancer Drug Screen. Data for the sgs1 mgt1 strain (AID 161).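 Further: 0% = growth of cultures given vehicle only.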 As to conditions: S. cerevisiae sgs1 mgt1 strain, hits give high values. Put shortly: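 Read-out: growth inhibition vs vehicle controls. Cells: mutant yeast strain deficient in DNA damage repair.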
Assay [4] in a line: NCI Yeast Anticancer Drug Screen. Data for the cln2 rad14 strain (AID 165).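 Further: 0% = growth equal to vehicle treated cultures.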 As to conditions: S. cerevisiae cln2 rad14 strain, hits give high values. An outline of the steps:
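Each compound was tested on cln2 rad14 yeast. Inhibition of growth was calculated against vehicle-exposed controls.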

Assay [5] is described as follows: NCI Yeast Anticancer Drug Screen. Data for the bub3 strain (AID 167). The settings on record: S. cerevisiae bub3 mutant strain, hits give high values. Put shortly: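 Readout: yeast growth inhibition, expressed relative to vehicle-only wells. The test organism is a mutant strain from a panel with lesions in DNA repair or checkpoint genes.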
The nature of assay [6]: NCI Yeast Anticancer Drug Screen. Data for the mlh1 rad18 strain (AID 175). The settings on record: S. cerevisiae mlh1 rad18 strain growth inhibition, hits give high values. An outline of the steps:
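Vehicle-treated cultures served as the reference for growth inhibition in a yeast strain carrying DNA damage repair alterations exposed to each compound.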

The mark [7] stands for this setting: at 5.0 µM (retest, dose inferred, filed as 0.5).
The mark [8] stands for this setting: at 50.0 µM (retest, dose inferred, filed as 5.0).

Turning to `C/C(=N/Nc1ccc([N+](=O)[O-])cc1[N+](=O)[O-])C(=O)O`, the growth inhibition in assay [1] (setting [7]) is 11%; in assay [1] (setting [8]), 69%; in assay [1] (at 50.0 µM), 95.3% (active); in assay [2] (setting [7]), 2%; in assay [2] (setting [8]) it was 63%; in assay [2] (at 50.0 µM), 59.8%. For the same compound, the growth inhibition in assay [3] (setting [7]) was -1%; in assay [3] (setting [8]), 76% (active); in assay [3] (at 50.0 µM) it was 97.5% (active); in assay [4] (setting [7]) it was -1%; in assay [4] (setting [8]), 21%; in assay [4] (at 50.0 µM) it was 13.2%. Also, the growth inhibition in assay [5] (setting [7]) is -1%; in assay [5] (setting [8]), 72% (active); in assay [5] (at 50.0 µM), 98.5% (active); in assay [6] (setting [7]), -2%; in assay [6] (setting [8]), 91% (active); in assay [6] (at 50.0 µM) it was 96.8% (active).
On to `OC(CCN1CCOCC1)c1ccc(Sc2ccccc2)cc1` (configuration not stated), for which the growth inhibition in assay [1] (setting [7]) is 55%; in assay [1] (setting [8]), 29%; in assay [1] (at 50.0 µM), 98% (active); in assay [2] (setting [7]), 46%; in assay [2] (setting [8]), 21%; in assay [2] (at 50.0 µM) it was 98.9% (active). The growth inhibition in assay [3] (setting [7]) is 61%; in assay [3] (setting [8]), 59%; in assay [3] (at 50.0 µM) it was 98.6% (active); in assay [4] (setting [7]), 53%; in assay [4] (setting [8]), 15%; in assay [4] (at 50.0 µM), 67.1%. In addition, the growth inhibition in assay [5] (setting [7]) is 88% (active); in assay [5] (setting [8]) it was 88% (active); in assay [5] (at 50.0 µM) it was 99.3% (active); in assay [6] (setting [7]) it was 62%; in assay [6] (setting [8]) it was 58%; in assay [6] (at 50.0 µM), 97.2% (active).
For the compound `CCCC/C=C(/CCCNCCc1ccccc1)[Si](C)(C)C`, the growth inhibition in assay [1] (setting [7]) was 88% (active); in assay [1] (setting [8]), 98% (active); in assay [1] (at 50.0 µM) it was 90.4% (active); in assay [2] (setting [7]), 90% (active); in assay [2] (setting [8]), 99% (active); in assay [2] (at 50.0 µM) it was 93% (active). In addition, the growth inhibition in assay [3] (setting [7]) is 98% (active); in assay [3] (setting [8]), 99% (active); in assay [3] (at 50.0 µM) it was 93.4% (active); in assay [4] (setting [7]) it was 89% (active); in assay [4] (setting [8]) it was 99% (active); in assay [4] (at 50.0 µM), 91.5% (active). The growth inhibition in assay [5] (setting [7]) is 98% (active); in assay [5] (setting [8]), 99% (active); in assay [5] (at 50.0 µM), 91.5% (active); in assay [6] (setting [7]), 97% (active); in assay [6] (setting [8]), 99% (active); in assay [6] (at 50.0 µM) it was 90.9% (active).
For the compound `CC(=O)O[C@H]1CC[C@]2(C)C34OC3C[C@]3(C)[C@@H](C(C)=O)CC[C@H]3[C@]43C=C[C@@]2(C1)C1C(=O)OC(=O)C13` (some centres not stated), the growth inhibition in assay [1] (setting [7]) is 10%; in assay [1] (setting [8]), 60%; in assay [1] (at 50.0 µM), 88.2% (active); in assay [2] (setting [7]) it was 6%; in assay [2] (setting [8]) it was 45%; in assay [2] (at 50.0 µM), 89.9% (active). For the same compound, the growth inhibition in assay [3] (setting [7]) is 5%; in assay [3] (setting [8]), 48%; in assay [3] (at 50.0 µM) it was 75.9% (active); in assay [4] (setting [7]), 0%; in assay [4] (setting [8]), 34%; in assay [4] (at 50.0 µM), 84.2% (active). The growth inhibition is 2% in assay [5] (setting [7]); 42% in assay [5] (setting [8]); 92.4% (active) in assay [5] (at 50.0 µM); -2% in assay [6] (setting [7]); 85% (active) in assay [6] (setting [8]); 93.2% (active) in assay [6] (at 50.0 µM).
Consider `O=C1C=CC(=O)N1c1ccc(Br)c(Cl)c1`, for which the growth inhibition in assay [1] (setting [7]) was 101% (active); in assay [1] (setting [8]), 100% (active); in assay [1] (at 50.0 µM) it was 68.7%; in assay [2] (setting [7]) it was 100% (active); in assay [2] (setting [8]), 100% (active); in assay [2] (at 50.0 µM), 87.8% (active). Besides, the growth inhibition in assay [3] (setting [7]) is 21%; in assay [3] (setting [8]) it was 100% (active); in assay [3] (at 50.0 µM) it was 80.3% (active); in assay [4] (setting [7]), 46%; in assay [4] (setting [8]), 100% (active); in assay [4] (at 50.0 µM), 24.2%. Also, the growth inhibition was 37% in assay [5] (setting [7]); 100% (active) in assay [5] (setting [8]); 66.6% in assay [5] (at 50.0 µM); 100% (active) in assay [6] (setting [7]); 100% (active) in assay [6] (setting [8]); 63.7% in assay [6] (at 50.0 µM).
With `CC(=O)Nc1nnc(-c2coc3ccccc3c2=O)s1`, the growth inhibition in assay [1] (setting [7]) is 7%; in assay [1] (setting [8]), 0%; in assay [1] (at 50.0 µM), 50.9%; in assay [2] (setting [7]), 4%; in assay [2] (setting [8]), 3%; in assay [2] (at 50.0 µM) it was 6.25%. Further, the growth inhibition is 1% in assay [3] (setting [7]); -3% in assay [3] (setting [8]); 20.4% in assay [3] (at 50.0 µM); 9% in assay [4] (setting [7]); 1% in assay [4] (setting [8]); 10.7% in assay [4] (at 50.0 µM). The growth inhibition is 4% in assay [5] (setting [7]); 1% in assay [5] (setting [8]); 15.4% in assay [5] (at 50.0 µM); 2% in assay [6] (setting [7]); -4% in assay [6] (setting [8]); 12.1% in assay [6] (at 50.0 µM).
`CCCC#CC(O)(C(=O)OC1CCN(C)CC1)C1CCCCC1` (configuration not stated): the growth inhibition is 34% in assay [1] (setting [7]); 55% in assay [1] (setting [8]); 63.5% in assay [1] (at 50.0 µM); 36% in assay [2] (setting [7]); 53% in assay [2] (setting [8]); 45.1% in assay [2] (at 50.0 µM). In addition, the growth inhibition was 12% in assay [3] (setting [7]); 69% in assay [3] (setting [8]); 65.9% in assay [3] (at 50.0 µM); 41% in assay [4] (setting [7]); 55% in assay [4] (setting [8]); 53.5% in assay [4] (at 50.0 µM). Besides, the growth inhibition was 23% in assay [5] (setting [7]); 56% in assay [5] (setting [8]); 58% in assay [5] (at 50.0 µM); 46% in assay [6] (setting [7]); 79% (active) in assay [6] (setting [8]); 53.5% in assay [6] (at 50.0 µM).
As to `c1ccc(-c2n[nH]c3c4ccccc4c4ccccc4c23)cc1`, the growth inhibition in assay [1] (setting [7]) is 19%; in assay [1] (setting [8]), 92% (active); in assay [1] (at 50.0 µM), 93.8% (active); in assay [2] (setting [7]) it was 16%; in assay [2] (setting [8]) it was 98% (active); in assay [2] (at 50.0 µM), 95% (active). The growth inhibition in assay [3] (setting [7]) was 34%; in assay [3] (setting [8]) it was 97% (active); in assay [3] (at 50.0 µM), 94.2% (active); in assay [4] (setting [7]), 5%; in assay [4] (setting [8]), 94% (active); in assay [4] (at 50.0 µM), 93.4% (active). Moreover, the growth inhibition in assay [5] (setting [7]) was 13%; in assay [5] (setting [8]) it was 95% (active); in assay [5] (at 50.0 µM) it was 95% (active); in assay [6] (setting [7]) it was 62%; in assay [6] (setting [8]), 96% (active); in assay [6] (at 50.0 µM), 95% (active).
`CC(=O)Oc1ccc(C(C)(C)CC(C)(C)C)cc1`: the growth inhibition in assay [1] (setting [7]) is -1%; in assay [1] (setting [8]), 62%; in assay [1] (at 50.0 µM) it was 72.2% (active); in assay [2] (setting [7]) it was -1%; in assay [2] (setting [8]), 41%; in assay [2] (at 50.0 µM) it was 95.3% (active). For the same compound, the growth inhibition in assay [3] (setting [7]) is -1%; in assay [3] (setting [8]), 26%; in assay [3] (at 50.0 µM) it was 94.8% (active); in assay [4] (setting [7]) it was -3%; in assay [4] (setting [8]), 42%; in assay [4] (at 50.0 µM), 86.3% (active). Also, the growth inhibition is 0% in assay [5] (setting [7]); 55% in assay [5] (setting [8]); 85.8% (active) in assay [5] (at 50.0 µM); -1% in assay [6] (setting [7]); 42% in assay [6] (setting [8]); 89.5% (active) in assay [6] (at 50.0 µM).
